The structures appear in SMILES notation. Inconclusive results are not listed. A call without a number means that no potency is given here. The source made the active and inactive calls. The call rests on the fitted dose curve.

The nature of the experiment: p53 small molecule agonists, cell-based qHTS assay with rat liver microsomes: qHTS cell viability counter screen (AID 1963580). Further: nearly all actives have a fitted effect of over 45% in size. Particulars: p53RE-bla HCT-116 + rat microsomes, ATP viability, 16 h; series mostly up to 66 µM. The procedure, abridged:
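After the beta-lactamase ratio was read, CellTiter-Glo was added to the same wells and luminescence measured at 30 min; cells had been treated 16 h at 37 C with compounds, rat liver microsomes and NADPH (0.5 mg/mL final each).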
A general note: In qHTS, concentration-response curves come from the screen itself.
`CCN(CC)C(=O)N[C@@H]1C=C2c3cccc4[nH]cc(c34)C[C@@H]2N(C)C1`: the Potency result was “inactive”.
On to `O=[N+]([O-])c1ccc2c3c(cccc13)CC2`, for which the Potency entry was “inactive”.
As to `CCCN(CCC)C(=O)Cc1c(-c2ccc(Cl)cc2)nc2ccc(Cl)cn12`, the Potency entry is “inactive”.
On to `CC(C)[C@H](C(=O)O[C@H](C#N)c1cccc(Oc2ccccc2)c1)c1ccc(Cl)cc1`, for which the Potency result was “inactive”.
For the molecule `CCOC(=O)C(Cl)Cc1cc(-n2nc(C)n(C(F)F)c2=O)c(F)cc1Cl` (stereo not given), the Potency entry is “inactive”.
Next, `Oc1ccc2ccc3cccc4ccc1c2c34`: “inactive”; `O=C(O)CCCCCCNC1c2ccccc2CCc2ccccc21`: “inactive”; `COP(=O)(OC)O/C(=C\Cl)c1cc(Cl)c(Cl)cc1Cl`: “inactive”.
`CS(=O)(=O)c1ccc(C(=O)C2C(=O)CCCC2=O)c(Cl)c1COCC(F)(F)F`: the Potency entry is “inactive”.
Next, `O=C(N/N=C/c1ccc([N+](=O)[O-])o1)c1cc([N+](=O)[O-])cc([N+](=O)[O-])c1O`: “inactive”; `CCCCC(=O)Cl`: “inactive”.
To `COC(=O)C(C)N(C(=O)c1ccco1)c1c(C)cccc1C` (stereo not given) belongs “inactive”; to `COc1cnc(OC)n2nc(NS(=O)(=O)c3c(OCC(F)F)cccc3C(F)(F)F)nc12`, “inactive”.
Consider `COC1=CC(=O)O[C@@H](CCc2ccccc2)C1`, for which the Potency entry was “inactive”.
In the case of `O=C1C(Cl)C(CCl)CN1c1cccc(C(F)(F)F)c1` (stereo not given), the Potency entry was “inactive”.
Next, `ClC(Cl)C(Cl)Cl`: “inactive”.
Next, `CCCCCCCC(=O)Cl`: “inactive”; `CCCCCCCCCCCCN(C)C`: “inactive”.
Next, `C=CC[C@]1(O)CC[C@H]2[C@@H]3CCC4=CC(=O)CCC4=C3C=C[C@@]21C`: “inactive”; `Cc1cccc2sc3nncn3c12`: “inactive”.
